Data reported in PubChem BioAssay (Tox21).
Several values for one entry are separate records, joined by “and”; a condition that tells them apart may be missing. Equal values may be shown once. Inconclusive results are not listed. Some structures have more than one record in an assay (separate samples or runs), and their calls can disagree. Activity calls are given as the source filed them. Unless noted, calls come from the whole dose curve.

What follows are compounds tested against Acetylcholinesterase (Homo sapiens) (UniProt P22303) (assay: Acetylcholinesterase (AChE) small molecule antagonists: enzyme-based qHTS assay (AID 1347397; note: nearly all actives have a fitted effect of over 55% in size)). Details: Potency: AChE enzyme activity inhibition; series mostly up to 115 µM; activity change, negative = inhibition: at the top concentration.
Outline: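 In this quantitative HTS, compounds from the Tox21 10K collection were preincubated 30 min at ambient temperature with recombinant human AChE dispensed at 50 mU/mL. Hydrolysis of acetylthiocholine was then followed for 10 min by DTNB colour development.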
% is set by controls: 0 for no effect and ±100 for the full control effect.

Acetylcholinesterase (Homo sapiens), sequence (P22303 whole entry, looked up): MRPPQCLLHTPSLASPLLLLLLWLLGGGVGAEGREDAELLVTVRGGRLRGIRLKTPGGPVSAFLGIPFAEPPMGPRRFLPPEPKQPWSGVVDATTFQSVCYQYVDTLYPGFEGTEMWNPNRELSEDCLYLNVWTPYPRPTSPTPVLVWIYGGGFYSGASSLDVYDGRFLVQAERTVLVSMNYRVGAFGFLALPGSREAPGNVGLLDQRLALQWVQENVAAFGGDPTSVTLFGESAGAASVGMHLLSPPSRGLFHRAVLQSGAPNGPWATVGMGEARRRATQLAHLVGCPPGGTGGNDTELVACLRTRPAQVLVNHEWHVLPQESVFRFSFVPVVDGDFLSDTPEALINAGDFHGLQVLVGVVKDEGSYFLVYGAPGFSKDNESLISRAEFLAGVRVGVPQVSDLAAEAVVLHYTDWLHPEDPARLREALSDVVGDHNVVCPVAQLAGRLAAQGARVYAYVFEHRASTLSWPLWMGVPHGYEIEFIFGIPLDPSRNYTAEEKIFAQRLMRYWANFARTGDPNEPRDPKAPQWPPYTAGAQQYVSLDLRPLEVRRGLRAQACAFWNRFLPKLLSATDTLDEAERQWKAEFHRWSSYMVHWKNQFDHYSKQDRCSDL

| SMILES | activity change, negative = inhibition |
| --- | --- |
| Cc1ccc2ccccc2c1 | -0.136% (inactive) |
| C=CCOC(C)=O | 1.09% (inactive) |
| OCCCBr | -6.44% (inactive) |
| Cl/C=C\C[N+]12CN3CN(CN(C3)C1)C2 | -3.7% (inactive) |
| C=CC(=O)OCCCCO | 0.175% (inactive) |
| CN1C(=O)NC(=O)C(C)(C2=CCCCC2)C1=O (configuration not stated) | 0.0034% [at 53 µM] (inactive) |
| O=C(NC(=O)c1c(F)cccc1F)Nc1ccc(OC(F)(F)C(F)OC(F)(F)F)c(Cl)c1 (configuration not stated) | 0.08% [at 53 µM] (inactive) |
| COC(=O)c1cncn1C(C)c1ccccc1 (configuration not stated) | -0.111% [at 53 µM] (inactive) |
| CCCCCCCCOC(=O)c1ccc(C(=O)OCCCCCCCC)c(C(=O)OCCCCCCCC)c1 | -0.103% (inactive) |
| S=C=NCc1ccccc1 | -0.682% (inactive) |
| CCOP(O)OCC | 1.23% (inactive) |
| CCBr | -1.36% (inactive) |
| Cc1c(F)c(F)c(COC(=O)C2C(/C=C(\Cl)C(F)(F)F)C2(C)C)c(F)c1F (configuration not stated) | -7.4% (inactive) |
| CC(C)(C)C(O)C(Oc1ccc(Cl)cc1)n1cncn1 (configuration not stated) | 3% (inactive) |
| N#Cc1cc(I)c(O)c(I)c1 | 0.387% (inactive) |
| c1ccc(CN2CCNCC2)cc1 | 0.815% [at 300 µM] (inactive) |
| Cc1ccccc1CCl | 1.8% (inactive) |
| O=C(NCc1cccnc1)Nc1ccc([N+](=O)[O-])cc1 | -0.387% (inactive) |

Each compound was assayed against Acetylcholinesterase (Homo sapiens) (UniProt P22303) (assay: Acetylcholinesterase (AChE) small molecule antagonists: fluorescence cell-based qHTS assay (AID 1347398; note: nearly all actives have a fitted effect of over 50% in size; note: potency is the fitted concentration of half-maximal effect)). Details: SH-SY5Y cells; Potency: AChE activity; series mostly up to 115 µM; activity change, negative = inhibition: at the top concentration.
Outline: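 Cells (SH-SY5Y) attached overnight, were dosed with compound or DMSO vehicle for 30 min at 37 C, and then incubated 40 min at room temperature with acetylthiocholine and Thiolite Green; green fluorescence indexed AChE activity.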

| SMILES | activity change, negative = inhibition | Potency |
| --- | --- | --- |
| Cc1ccc2ccccc2c1 | 0.112% (inactive) | – |
| C=CCOC(C)=O | -0.869% (inactive) | – |
| O=C1NCN(c2ccccc2)C12CCN(CCCOc1ccc(F)cc1)CC2 | -15.6% [at 53.7 µM] (inactive) | – |
| OCCCBr | 6.78% (inactive) | – |
| Cl/C=C\Cl | 2.5% (inactive) | – |
| Cl/C=C\C[N+]12CN3CN(CN(C3)C1)C2 | -17.2% (inactive) | – |
| CN1C(=O)NC(=O)C(C)(C2=CCCCC2)C1=O (configuration not stated) | 0.626% [at 53.7 µM] (inactive) | – |
| COC(=O)c1cncn1C(C)c1ccccc1 (configuration not stated) | 2.78% [at 53.7 µM] (inactive) | – |
| O=NN1CCCCCC1 | 6.86% (inactive) | – |
| II | -23.9% (inactive) | – |
| CCOP(O)OCC | 0.849% (inactive) | – |
| Cc1c(F)c(F)c(COC(=O)C2C(/C=C(\Cl)C(F)(F)F)C2(C)C)c(F)c1F (configuration not stated) | -4.02% (inactive) | – |
| O=C(Nc1ccccc1)Nc1ccnc(Cl)c1 | -10.3% (inactive) | – |
| N#Cc1cc(I)c(O)c(I)c1 | -4.23% (inactive) | – |
| c1ccc(CN2CCNCC2)cc1 | 6.68% [at 293 µM] (inactive) | – |
| CC/C(=N\OC/C=C/Cl)C1=C(O)CC(C2CCOCC2)CC1=O (configuration not stated) | 2.69% (inactive) | – |
| CC(C)(CCl)C(=O)Cl | 3.14% (inactive) | – |
| Cc1ccccc1CCl | 1.75% (inactive) | – |
| C=CC[C@]1(O)CC[C@H]2[C@@H]3CCC4=CC(=O)CCC4=C3C=C[C@@]21C | – | 6.92 µM (active) |
| O=C(NCc1cccnc1)Nc1ccc([N+](=O)[O-])cc1 | -2.33% (inactive) | – |

The compounds below were run against Acetylcholinesterase (Homo sapiens) (UniProt P22303) (assay: Acetylcholinesterase (AChE) small molecule antagonists: enzyme-based qHTS assay with human liver microsomes (AID 1347399; note: nearly all actives have a fitted effect of over 60% in size)). Details: Potency: qHTS inhibition; series mostly up to 115 µM; activity change, negative = inhibition: at the top concentration.
Outline: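 Recombinant human AChE (50 mU/mL in the enzyme mix) and human liver microsomes (0.25 mg/mL final) were preincubated with compound and NADPH (0.25 mg/mL final) for 30 min at 37 C. Acetylthiocholine/DTNB was then added; thiocholine was read colorimetrically after 10 min at room temperature.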

| SMILES | activity change, negative = inhibition |
| --- | --- |
| Cc1ccc2ccccc2c1 | -0.943% (inactive) |
| C=CCOC(C)=O | -2.88% (inactive) |
| O=C1NCN(c2ccccc2)C12CCN(CCCOc1ccc(F)cc1)CC2 | -0.952% [at 53 µM] (inactive) |
| OCCCBr | 7.65% (inactive) |
| CCOc1nc(F)cc2nc(S(=O)(=O)Nc3c(Cl)cccc3Cl)nn12 | -0.0044% (inactive) |
| Cl/C=C\Cl | 0.853% (inactive) |
| Cl/C=C\C[N+]12CN3CN(CN(C3)C1)C2 | 0% (inactive) |
| C=CC(=O)OCCCCO | 0.283% (inactive) |
| CN1C(=O)NC(=O)C(C)(C2=CCCCC2)C1=O (configuration not stated) | 0.672% [at 53 µM] (inactive) |
| O=C(NC(=O)c1c(F)cccc1F)Nc1ccc(OC(F)(F)C(F)OC(F)(F)F)c(Cl)c1 (configuration not stated) | 4.43% [at 53 µM] (inactive) |
| COC(=O)c1cncn1C(C)c1ccccc1 (configuration not stated) | 0.831% [at 53 µM] (inactive) |
| O=NN1CCCCCC1 | -1.76% (inactive) |
| CCCCCCCCOC(=O)c1ccc(C(=O)OCCCCCCCC)c(C(=O)OCCCCCCCC)c1 | -0.583% (inactive) |
| II | -1.22% (inactive) |
| S=C=NCc1ccccc1 | -6.24% (inactive) |
| CCOP(O)OCC | 0.611% (inactive) |
| CCBr | -3.39% (inactive) |
| Cc1c(F)c(F)c(COC(=O)C2C(/C=C(\Cl)C(F)(F)F)C2(C)C)c(F)c1F (configuration not stated) | 0.121% (inactive) |
| O=C(Nc1ccccc1)Nc1ccnc(Cl)c1 | -0.441% (inactive) |
| C=CC(=O)OCC(C)C | 5.87% (inactive) |
| CC(C)(C)C(O)C(Oc1ccc(Cl)cc1)n1cncn1 (configuration not stated) | 0.879% (inactive) |
| N#Cc1cc(I)c(O)c(I)c1 | -0.463% (inactive) |
| c1ccc(CN2CCNCC2)cc1 | -1.47% [at 300 µM] (inactive) |
| CC/C(=N\OC/C=C/Cl)C1=C(O)CC(C2CCOCC2)CC1=O (configuration not stated) | 1.31% (inactive) |
| CC(C)(CCl)C(=O)Cl | -2.53% (inactive) |
| Cc1ccccc1CCl | -0.323% (inactive) |
| C=CC[C@]1(O)CC[C@H]2[C@@H]3CCC4=CC(=O)CCC4=C3C=C[C@@]21C | -0.938% [at 53 µM] (inactive) |
| O=C(NCc1cccnc1)Nc1ccc([N+](=O)[O-])cc1 | -0.779% (inactive) |

What follows are compounds tested against Cytochrome P450 2D6 (Homo sapiens) (UniProt P10635) (assay: Cytochrome P450 Family 2 Subfamily D Member 6 (CYP2D6) small molecule antagonists: luciferase reporter qHTS assay (AID 1671196; active = well fitted inhibition curve with a large enough effect in the repeat runs; note: nearly all actives have a fitted effect of over 50% in size; note: potency is the fitted concentration of half-maximal effect)). Details: P450-Glo CYP2D6 enzyme assay, luciferin luminescence, 1 h; series mostly up to 115 µM; activity change, negative = inhibition: at the top concentration.
Outline: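 Chemicals tested for interference with CYP2D6 activity; proluciferin substrate, NADPH regeneration, 1 h at room temperature, luminescent detection.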

Cytochrome P450 2D6 (Homo sapiens), sequence (P10635 whole entry, looked up): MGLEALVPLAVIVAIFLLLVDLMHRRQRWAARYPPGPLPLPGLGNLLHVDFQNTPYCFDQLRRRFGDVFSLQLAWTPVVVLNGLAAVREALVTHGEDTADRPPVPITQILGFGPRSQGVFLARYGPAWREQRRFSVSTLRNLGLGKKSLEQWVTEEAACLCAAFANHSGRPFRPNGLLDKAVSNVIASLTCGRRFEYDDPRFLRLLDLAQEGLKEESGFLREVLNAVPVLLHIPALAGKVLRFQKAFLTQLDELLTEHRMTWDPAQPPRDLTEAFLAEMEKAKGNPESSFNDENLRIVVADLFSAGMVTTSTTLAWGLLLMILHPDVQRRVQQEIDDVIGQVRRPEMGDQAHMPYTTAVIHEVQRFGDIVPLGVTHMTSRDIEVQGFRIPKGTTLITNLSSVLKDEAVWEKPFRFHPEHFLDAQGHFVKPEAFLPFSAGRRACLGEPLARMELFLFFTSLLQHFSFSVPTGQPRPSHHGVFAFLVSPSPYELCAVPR

| SMILES | activity change, negative = inhibition | Potency |
| --- | --- | --- |
| Cc1ccc2ccccc2c1 | 0.114% (inactive) | – |
| C=CCOC(C)=O | -11.3% (inactive) | – |
| O=C1NCN(c2ccccc2)C12CCN(CCCOc1ccc(F)cc1)CC2 | – | 0.347 µM (active) |
| CCOc1nc(F)cc2nc(S(=O)(=O)Nc3c(Cl)cccc3Cl)nn12 | -5.08% (inactive) | – |
| Cl/C=C\Cl | 2.12% (inactive) | – |
| Cl/C=C\C[N+]12CN3CN(CN(C3)C1)C2 | – | 71 µM (active) |
| C=CC(=O)OCCCCO | -11.9% (inactive) | – |
| CN1C(=O)NC(=O)C(C)(C2=CCCCC2)C1=O (configuration not stated) | -5.06% [at 53 µM] (inactive) | – |
| O=C(NC(=O)c1c(F)cccc1F)Nc1ccc(OC(F)(F)C(F)OC(F)(F)F)c(Cl)c1 (configuration not stated) | -3.9% [at 53 µM] (inactive) | – |
| COC(=O)c1cncn1C(C)c1ccccc1 (configuration not stated) | – | 8.71 µM (active) |
| O=C(N[C@H](c1ccccc1)[C@@H]1CN2CCC1CC2)c1c(Cl)ccc(C(F)(F)F)c1Cl | – | 2.56 µM (active) |
| O=NN1CCCCCC1 | 3% (inactive) | – |
| CCOP(=O)(OCC)Oc1ccc([N+](=O)[O-])cc1 | – | 1.61 µM (active) and 1.59 µM (active) |
| CCCCCCCCOC(=O)c1ccc(C(=O)OCCCCCCCC)c(C(=O)OCCCCCCCC)c1 | -8.28% (inactive) | – |
| II | – | 28.3 µM (active) |
| S=C=NCc1ccccc1 | – | 28.6 µM (active) |
| CCn1cc[n+](C)c1 | – | inactive and 507 nM (active) and 34.7 µM (active) |
| CCOP(O)OCC | -14.1% (inactive) | – |
| Cc1c(F)c(F)c(COC(=O)C2C(/C=C(\Cl)C(F)(F)F)C2(C)C)c(F)c1F (configuration not stated) | -15.1% (inactive) | – |
| O=C(Nc1ccccc1)Nc1ccnc(Cl)c1 | – | 39.9 µM (active) |
| C=CC(=O)OCC(C)C | 0.023% (inactive) | – |
| N#Cc1cc(I)c(O)c(I)c1 | -11.3% (inactive) | – |
| c1ccc(CN2CCNCC2)cc1 | – | 17.2 µM (active) |
| CC/C(=N\OC/C=C/Cl)C1=C(O)CC(C2CCOCC2)CC1=O (configuration not stated) | -15% (inactive) | – |
| Cc1ccccc1CCl | -21.7% (inactive) | – |
| O=C(NCc1cccnc1)Nc1ccc([N+](=O)[O-])cc1 | – | 35.6 µM (active) |
